Rows were chosen to be rich in hits. Some 17% of all compounds tested hit in one or more screens of this group.
ATXN2 expr inh = ATXN2 expression inhibition; HEK-293 ATXN2-luciferase reporter, luminescence, 24 h; Potency, µM (series often up to 57 µM), for the others: at the highest dose activity change, negative = inhibition, most hits filed as inhibitors; AID 1745845; hit rate 0.72% among 360,000; also: % is scaled to controls: 0 for no effect and ±100 for the full control effect; nearly all actives have a fitted effect of over 55% in size
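qHTS (up to 57 uM final) was run with 24 h compound exposure of reporter cells at 37 °C. Each well was multiplexed: SteadyGlo luminescence measured ATXN2-luciferase expression after a fluorogenic Gly-Phe-AFC viability readout (25 uM final).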
DT40 TDP1 no CPT = qHTS for Inhibitors of human tyrosyl-DNA phosphodiesterase 1 (TDP1): qHTS in cells in absence of CPT; hit rate 15% among 420,000; DT40 Tdp1-/- hTDP1 cells, no CPT, ATP luminescence, 48 h; Potency, µM (series often up to 46.2 µM), for inactives: at the top dose activity change, negative = growth inhibition, most hits filed as inhibitors; also: % is scaled to controls: 0 for no effect and ±100 for the full control effect; nearly all actives have a fitted effect of over 55% in size
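Cells were dispensed at 400 per well, compounds added by pin tool, plates incubated ≥48 hr at 37 °C, then CellTiter-Glo added for 30 min at room temperature before luminescence reading. Line: DT40 Tdp1-/- complemented with hTDP1; camptothecin omitted.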
TDP1 cell CPT = DT40-hTDP1 cell growth loss with CPT; chicken DT40 Tdp1-/-;hTDP1 cells + 20 nM CPT, ATP luminescence, 48 h; Potency, µM (series often up to 46.2 µM), without a hit: at the top dose activity change, negative = growth inhibition, hits mostly inhibitors; hit rate 12% among 420,000; AID 686979; also: % is scaled to controls: 0 for no effect and ±100 for the full control effect; nearly all actives have a fitted effect of over 55% in size
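Cell growth measured by CellTiter-Glo luminescence after a minimum 48 h, 37 C compound exposure with 20 nM CPT in Tdp1-knockout DT40 cells stably expressing hTDP1, seeded 400/well; qHTS titration format.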
ATXN viability = reduces viability in counter-screen for ATXN expression inhibitors; Potency, µM (series often up to 56.7 µM), most hits filed as cytotoxic; hit rate 0.49% among 400,000; S2 cells (HEK-293 line with an ATXN2-luciferase reporter) viability, CellTiter-Fluor protease fluorescence, 24 h; AID 651635; also: nearly all actives have a fitted effect of over 40% in size
TGFb inhibitor = blocks TGF-b signaling; HepG2 CAGA-GFP TGF-b/SMAD3 reporter, GFP fluorescence, 18 h; TGF-beta stimulated, 500 pg/mL final; Potency, µM (highest dose often 46.1 µM), for inactives: top-dose activity, negative = inhibition, usual class: inhibitors; hit rate 1.2% among 410,000; also: % is scaled to controls: 0 for no effect and ±100 for the full control effect; nearly all actives have a fitted effect of over 65% in size
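Cell-based qHTS in HEPG2 carrying a CAGA-GFP Smad reporter; compounds added before 500 pg/mL final TGF-beta, 18 h incubation at 37 degrees C, GFP fluorescence quantified per cell by imaging cytometry.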
HepG2 tox = counter-screen for TGF-b inhibitors: cytotoxicity in HepG2 cells | Potency, µM (doses to about 46.1 µM), without a hit: top-dose activity change, negative = cytotoxicity, usual class: cytotoxic | hit rate 0.76% among 410,000 | HepG2 CAGA-GFP viability, ATP luminescence, 18 h
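HepG2 CAGA-GFP cells (1000/well, DMEM with 1% FBS) received compound, then TGF-beta at 500 pg/mL final, and were incubated 18 hours at 37 degrees C. Viability was read by CellTiter-Glo luminescence. Media-only wells were set as complete cell-killing and DMSO as no toxicity.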
Starred values were filed as active, the others as inactive; i = inactive; ? = inconclusive; . = no result given; [ ] = remark or other dose. Calls follow the shape of the dose curve; as a rule, active = well fitted curve in the direction sought with a large enough effect; inconclusive = small, poorly fitted or top-dose-only effect, or another doubt; inactive = no such curve, though single readings can be large; an effect the other way counts as inactive or inconclusive. Potency is read from the fitted curve at half-maximal effect.

SMILES	ATXN2 expr inh	DT40 TDP1 no CPT	TDP1 cell CPT	ATXN viability	TGFb inhibitor	HepG2 tox
Cc1cccc(NC2=NC(=S)N(c3cccc(C(=O)O)c3)C23CCCCC3)c1	.	-5%	-6%	?	8%	19%
CCCCn1c(CN2CCN(C(=O)OCC)CC2)nc2c1c(=O)n(C)c(=O)n2C	-7%	9.2µM*	12µM*	?	-9%	4%
CCOC(=O)C(C)Sc1ncc(OC)c(Sc2ccc(Cl)cc2)n1 (stereo not given)	-16%	-1%	-8%	i	9%	-13%
CC1CC(C)CN(CCCSc2ccccc2)C1 (stereo not given)	-16%	-15%	-14%	i	-1%	-19%
CN(c1ccccc1)S(=O)(=O)c1cccc(C(=O)NCCc2c[nH]c3ccccc23)c1	-16%	?	15µM*	i	?	-21%
COC(=O)c1cccc(NC(=O)CSc2nc3cccnc3n2C)c1	-21%	16µM*	?	?	-11%	1%
CC(=O)OCC1OC(n2cc(F)c(=O)[nH]c2=O)C(OC(C)=O)C1OC(C)=O (stereo not given)	.	5.2µM*	8.2µM*	i	?	-9%
COc1ccc(C)cc1NC(=O)CN(C)S(=O)(=O)c1ccc2c(c1)CC(C)N2C(C)=O (stereo not given)	.	?	23µM*	.	0%	1%
CCOc1ccc(-n2c(C)c3c(C)nnc(C)c3c2C)cc1	.	2.1µM*	2.9µM*	?	-23%	-31%
CC1(C)Cc2ccccc2-c2nnc(SCC(=O)N3CCc4ccccc43)n21	?	?	?	i	0%	-17%
CCOC(=O)c1c(NC(=O)c2ccc(S(=O)(=O)N(C)C)cc2)sc2c1CCN(C)C2	.	16µM*	23µM*	.	30%	-52%
Cc1nn2c(=O)cc(COC(=O)c3cccc(NC(=O)COc4ccc(C)c(C)c4)c3)nc2s1	.	-6%	17%	.	-21%	-21%
COc1ccc(-c2nc3scc(CCNS(=O)(=O)c4c(C)noc4C)n3n2)cc1	.	?	?	.	-25%	-8%
O=C(Nc1ccc(NC(=O)c2cccs2)cc1)c1cccs1	0%	-13%	-14%	i	21%	0%
CCN(CC)c1ccc(/C=N/NC(=O)c2c(Cl)cnn2C)c(O)c1	?	5.8µM*	3.7µM*	?	-8%	1%
COc1cc(C)ccc1OCCCn1c(-c2ccc(Cl)cc2)nc2ccccc2c1=O	8%	-14%	-16%	i	-4%	7%
COc1ccccc1NS(=O)(=O)c1cccc(NC(=O)c2cncc(Br)c2)c1	-27%	18µM*	?	i	-14%	-1%
CCOC(=O)c1sc(NC(=S)NC(=O)c2ccccc2Cl)c(C(=O)OCC)c1C	-14%	26µM*	?	i	17%	14%
COc1ccc(S(=O)(=O)N2CCC3CC2c2cc(N4CCOCC4)ccc23)cc1 (stereo not given)	-18%	?	?	i	-20%	-4%
COC(=O)CN1C(=O)N/C(=C/c2ccc(C)o2)C1=O	1%	7%	-26%	i	0%	-8%
CCN1CCN(CCCNC(=O)C2CCCN(c3nc4c(C)cc(C)cc4s3)C2)CC1 (stereo not given)	1%	21µM*	23µM*	i	-22%	-52%
CCOc1ccc(N)c(SSc2cc(OCC)ccc2N)c1	.	5.2µM*	2.6µM*	1µM*	6.3µM*	10µM*
CCOc1ccccc1N1CCN(S(=O)(=O)c2ccc(C3CCCCC3)cc2)CC1	-3%	?	-25%	i	-1%	-12%
Cc1cccc(C(C#N)c2ccc(Cl)nn2)c1 (stereo not given)	-3%	-30%	-17%	i	-3%	6%
CC1CCN(C2CC(=O)N(c3ccccc3)C2=O)CC1 (stereo not given)	0%	-15%	21µM*	i	-2%	1%
SMILES	ATXN2 expr inh	DT40 TDP1 no CPT	TDP1 cell CPT	ATXN viability	TGFb inhibitor	HepG2 tox
O=C(Cn1ccc(NC(=O)OCc2ccccc2)nc1=O)NCc1nc2ccccc2[nH]1	-6%	1%	-15%	i	8%	4%
Cc1csc(SCC(=O)NCc2ccccc2)n1	-13%[11.3 µM]	-8%	-10%	i	1%	-1%
CC(=O)/C(N=Nc1cc2c(cc1[N+](=O)[O-])OCCO2)=C(\C)O	2%	26µM*	?	i	?	-29%
CCOc1ccc(N(CC(=O)N2CCOCC2)S(=O)(=O)c2ccc(Cl)cc2)cc1	-4%	-13%	-19%	i	4%	13%
COc1ccc2c(c1)OC(C)CN(CCNC(=O)c1cc3cc(F)ccc3[nH]1)C2 (stereo not given)	.	?	7%[9.04 µM]	i	.	.
O=C(c1ccccc1)N1CCC(c2nc(-c3ccc(S(=O)(=O)N4CCOCC4)cc3)no2)CC1	-20%	?	?	?	-25%	-35%
Cn1nnc2cc(NC(=O)Nc3ccccc3F)ccc21	.	16µM*	?	i	3%	-47%
O=C1C(=C(I)I)c2ccccc2-c2ccccc21	?	4.6µM*	2.6µM*	.	6.3µM*	11µM*
Oc1cccc(/C=N/N(Cc2ccccc2)c2ccccc2)c1	-9%	?	-25%	i	?	13µM*
O=S(=O)(Nc1ccc2c(c1)nc1n2CCOC1)c1ccc(Cl)cc1	-15%	13µM*	?	i	-1%	-27%
Cc1ccc(S(=O)(=O)N2CCN(CC(=O)Nc3ccc([N+](=O)[O-])cc3)CC2)cc1C	-14%	16µM*	?	i	-30%	-4%
OC[C@H]1O[C@@H](n2cnc3c(NCc4ccccc4)ncnc32)[C@H](O)[C@@H]1O	.	1.9µM*	2.7µM*	.	.	.
O=c1[nH]nc(SCc2ccccc2Cl)n1-c1ccc2c(c1)OCCO2	7%	?	8%	i	-5%	-2%
